Pf Dd2 growth – blocks in vitro growth of P. falciparum Dd2 | P. falciparum Dd2 growth, SYBR Green, 72 h | Potency, µM (titrated, usually from 28.9 µM), usual class: inhibitors | 4.3% of 120,000 active; active = well fitted inhibition curve with a large enough effect; also: nearly all actives have a fitted effect of over 65% in size
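Infected erythrocytes (Dd2, 0.3% parasitemia, 2.5% hematocrit final) are added to compound in RPMI-1640/Albumax II medium, grown 72 h at 37C in low oxygen, then lysed with saponin/Triton-X containing SYBR Green and read by fluorescence.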
Hits are given with their value; i = inactive; ! = not confirmed by another sample. Only a selection was taken, and hits are over-represented in it overall.

SMILES	Pf Dd2 growth
CCCC1=Nc2cc(C(=O)N3CCC(C)CC3)ccc2Sc2ccc(C)cc21	i
CC(C)(C)C1CCc2nc(NC(=O)Cc3ccccc3)sc2C1 (configuration not stated)	11µM
CCNC(=O)N1C[C@@H](F)[C@@H](OCc2nc3ccc(C)cc3[nH]2)C1	i
COC1C(=O)N(c2cccc(F)c2)C12CCN(S(=O)(=O)c1ccccc1C)CC2 (configuration not stated)	13µM
CCC(=O)N1CCc2c(C(=O)Nc3ccc(OC)cc3OC)cccc21	i
c1ccc(-c2cnc([C@@H]3COCCN3Cc3cccnc3)[nH]2)cc1	i
COc1ccc(N2CCOC3CCN(Cc4cccc(Cl)c4)CC3C2=O)cc1 (configuration not stated)	i
Cc1nc2c(c(-c3ccc(Cl)cc3)n1)CCN(C(=O)c1ccccc1C)CC2	i
COc1ccc(NC(=O)N2CCn3nnc(CCC(=O)NC4CC4)c3C2)cc1	i
COc1ccc(-c2cn3cccnc3n2)cc1NC(=O)c1ccccc1C(F)(F)F	i
Cc1nc(C)c(C(=O)NCC23CCC=C2N(C)C(=O)CC3)s1 (configuration not stated)	i
COc1cccc(NC(=O)O[C@@H]2CC[C@]3(C)C(CC[C@@H](O)[C@H]3CC(=O)NCc3ccccc3OC)[C@]2(C)CO)c1 (some centres not stated)	i
O=C1NC(C(=O)NC2CCCCC2)Cn2cccc21 (configuration not stated)	i
Cc1nn2c(c1-c1ccccc1C(C)C)N(Cc1ccc3c(c1)CCO3)CCC2	7.1µM
CCc1ccc(NC(=O)c2cnn(-c3c(C)cccc3C)c2C2CCN(C(=O)OC(C)(C)C)CC2)cc1	i
COc1ccc(C(=O)N2CC[C@H]3C(=O)NCCCCCCN(Cc4ccncc4)[C@@H]3C2)c(OC)c1	i
CCCn1cc(S(=O)(=O)c2ccc(OCC)cc2)c(=O)c2cc(C)ccc21	i
COCc1nc(C2CCCN(C(=O)C3CC3)C2)no1 (configuration not stated)	i
CC(C)NC(=O)c1ccccc1OCC1CCCN(CC2=Cc3ccccc3OC2)C1 (configuration not stated)	i
O=C1N(C2CCN(S(=O)(=O)c3cnc[nH]3)CC2)C(c2ccccc2)C12CCCC2 (configuration not stated)	i
Cc1csc(NC(=O)C2c3ccccc3C(=O)N(Cc3ccccc3)C23CCCC3)n1 (configuration not stated)	3.55µM
CC(=O)N1CCOc2cc(S(=O)(=O)Nc3cccc(C(F)(F)F)c3)c(Cl)cc21	12.6µM
O=C(Nc1nn(CC(F)(F)F)c2cccc(Oc3cccnc3)c12)c1cocn1	i
Cc1nnc(N2CCC(C(=O)NCCc3ccccc3)CC2)c2nn(-c3ccccc3)c(C)c12	i
CC(C)c1cccc(NC(=O)CN2C(=O)C(c3ccccc3)=NC23CCCC3)c1	i
SMILES	Pf Dd2 growth
Cc1nc(CN2CCN(CC3(O)CNCCOC3)CC2)cs1 (configuration not stated)	i
COc1cc2c(cc1OC)C(CNC(=O)c1ccc(Cl)cc1)N(C(=O)Nc1cccc(F)c1)CC2 (configuration not stated)	i
CCOc1ccc(NC(=O)c2cnn3c2NC(c2ccccc2)=CC3c2cccc(OC)c2OC)cc1 (configuration not stated)	2.5µM
COCCNC(=O)c1nc2nc(-c3ccccc3)c(Cl)cc2n1C	i
COCCn1nc2n(c1=O)CCN(S(=O)(=O)c1c(C)nn(C)c1C)CC2	i
CCC(C(=O)NCc1nnc2c(-c3nc(C(C)C)no3)cccn12)c1ccccc1 (configuration not stated)	i
Cc1ccc(C(=O)N(CC(C)C)CC2CN(C(=O)c3ccc4c(c3)OCO4)CCO2)cc1 (configuration not stated)	i
Cc1cccc(C)c1OCCCCn1c(C2CC(=O)N(c3ccc(F)cc3)C2)nc2ccccc21 (configuration not stated)	i
O=C(C1CCCC1)N1CCC2(CC1)CC(Cc1ccccc1)=NO2	i
COCCn1nc2n(c1=O)CCN(Cc1ccc3cc[nH]c3c1)CC2	i
Cc1cn2nc(-c3nc(C4CCCN(C(=O)c5ccc(C)s5)C4)no3)cc2c(=O)[nH]1 (configuration not stated)	i
CCCCN1C(=O)c2ccccc2C(C(=O)NCc2ccncc2)C12CCCCC2 (configuration not stated)	i
CCOc1ccc(CC(=O)NC2CCCN(c3cc(-c4ccc(F)cc4)[nH]n3)C2)cc1OCC (configuration not stated)	i
CCc1ccc(OCC(=O)NCC(c2ccc(Cl)cc2)N2CCOCC2)cc1 (configuration not stated)	11µM
COc1cccc(C(=O)NCCC2CCN(C(=O)Nc3ccc(C)c(F)c3)CC2)c1	i
Cc1nc(C(C)C)sc1C(=O)N1C[C@@H](C)[C@](O)(C2CCC2)C1	i
Cc1cccc(N2CCN(C(=O)C3CCN(S(=O)(=O)c4c(C)noc4/C=C/c4ccccc4F)CC3)CC2)c1C	i
O=C1c2c(nc(CNc3nccs3)n2Cc2ccccc2)NCCN1Cc1ccccc1F	i
COCCc1noc([C@@H]2CN(Cc3cccc(F)c3)C[C@H]2CO)n1	i
COc1ccc(CN2CCC3(CC2)C(=NC2CCCCC2)NC(=O)N3c2cccc(OC)c2)cc1	i
Cc1ccc(CNC[C@H]2O[C@H](Cc3cc(-c4ccc(F)cc4)on3)CC[C@@H]2O)cc1	i
CC(=O)NC[C@H]1CCN(Cc2ccc(C#N)cc2)C[C@H]1N(C)C	i
Cc1cccc(Nc2ncnc3onc(-c4ccc(Cl)cc4)c23)c1C	i
COc1ccc(-c2nc3ccccc3n3c(-c4cccc(C)c4)c4c(=O)n(C)c(=O)n(C)c4c23)cc1OC	11.2µM
Cc1cc(C(=O)N2CCCN(C)c3ccccc32)nn1C	i
SMILES	Pf Dd2 growth
CC(=O)N1CC2(CCN(Cc3ccc(Cl)cc3)CC2)Cc2ccccc21	i
c1ccc(-c2nnc3n2CCN(CC2CC2)C3)cc1	i
CNC(=O)[C@H]1C[C@H](Oc2cccnc2)CN1C(=O)NCC(C)C	i
O=C1NCCCCCCN(Cc2cccc(F)c2)[C@H]2C[C@H](C(=O)N3CCc4ccccc4C3)C[C@@H]12	3.55µM
Cc1ccc(C(=O)NC(C(=O)N2CCCC2)C2CCN(C(=O)c3ccccc3F)CC2)cc1 (configuration not stated)	i
C[C@H](O)c1onc(-c2ccccc2)c1C(=O)NC1CCC1	i
CC(C)CC1=NS(=O)(=O)c2cc(NC(=O)C3CC3)ccc2N1c1ccccc1	2µM
Cc1ccc2c(n1)N(C)[C@H](CO)CCN(Cc1cccnc1)C2	i
O=C(Nc1ccc(Oc2ccccc2)cc1)O[C@@H]1CO[C@H]2[C@@H]1OC[C@@H]2NS(=O)(=O)c1ccc(Cl)cc1	i
Cc1ccc2nc(C3CCN(Cc4cccc(-c5cccnc5)c4)CC3)[nH]c(=O)c2c1	8.9µM!
CCOc1ccc(NC(=O)Cn2c(-c3ccc(F)cc3)nc(C)c(CCO)c2=O)cc1	i
Cc1ccc(-c2nc3ccc(Br)cn3c2Nc2ccc3c(c2)OCO3)o1	i
CCN(CC)C(=O)c1sc2c(c1C)c(=O)n(CCc1ccccc1)c(=O)n2Cc1ccc(C)cc1	11.2µM
Cc1ccc(-n2ncc(C(=O)N3CCCCC3)c2C2CCN(C(=O)OC(C)(C)C)CC2)cc1C	i
COc1ccc([C@H]2C[C@@H](O)[C@@H](O)[C@@H]2NC(=O)c2c(C)noc2C)cc1	i
COc1ccc(-c2nnc3n2CCN(C(C)=O)C3)cc1	i
Fc1ccccc1-c1nnc([C@H]2CCN(Cc3ccccc3)C2)o1	i
O=C(C1CC1)N1CCCC1c1noc(COc2ccc(F)cc2)n1 (configuration not stated)	i
